Results: PubChem BioAssay (NCATS)
Records with an inconclusive call do not appear. Where a call stands in place of a potency, no number is given. Activity calls are given as the source filed them. Calls come from the whole dose curve; as a rule, active = well fitted curve in the direction sought with a large enough effect; inconclusive = small, poorly fitted or top-dose-only effect, or another doubt; inactive = no such curve, though single readings can be large; an effect the other way counts as inactive or inconclusive.

Experiments:
[1] = target: Pyruvate kinase (Leishmania mexicana) (UniProt Q27686); test: qHTS Validation Assay for Activators of Leishmania Mexicana Pyruvate Kinase (AID 959); details: purified L. mexicana pyruvate kinase, enzyme activity; series mostly up to 57.5 µM
How it was run: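 qHTS eight-point titrations against 0.2 nM LmPYK (E451W) in imidazole buffer pH 7.2 with 0.5 mM PEP, 0.1 mM ADP; 1 h, room temperature. Readout: PKLight luminescence, normalized to neutral DMSO wells.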

[2] = target: ATP-dependent 6-phosphofructokinase (Trypanosoma brucei brucei) (UniProt O15648); test: qHTS Assay to Find Inhibitors of T. brucei phosphofructokinase: hit validation (AID 492961);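 note: luminescence reports ADP formed as PFK phosphorylates fructose-6-phosphate with ATP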; details: T. brucei PFK, ADP-Glo luminescence; series mostly up to 51.4 µM
How it was run: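 ADP-Glo luminescence read-out of ADP formed by 1.25 nM PFK from 0.1 mM ATP and 0.5 mM F6P (TEA pH 8.0, 45 min, RT). Compounds titrated; activity normalized to no-enzyme and full-enzyme controls.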

3D7 = test: qHTS profiling for inhibitors of Plasmodium falciparum proliferation (AID 504749); note: nearly all actives have a fitted effect of over 60% in size; note: potency is the fitted concentration of half-maximal effect; details: P. falciparum in erythrocytes, SYBR Green DNA, 72 h; series mostly up to 28.7 µM
How it was run: (§1)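 Three-day growth assay of blood-stage parasites in erythrocytes (0.3% parasitemia, 2.5% hematocrit) at 37 C, 5% CO2, quantified by SYBR Green DNA staining after overnight detergent lysis.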

7G8 = test: as above; details: P. falciparum in erythrocytes, SYBR Green DNA, 72 h; series mostly up to 28.7 µM
How it was run: as §1

CP192 = test: as above; details: P. falciparum in erythrocytes, SYBR Green DNA, 72 h; series mostly up to 28.7 µM
How it was run: as §1

CP201 = test: as above; details: P. falciparum in erythrocytes, SYBR Green DNA, 72 h; series mostly up to 28.7 µM
How it was run: as §1

CP215 = test: as above; details: P. falciparum in erythrocytes, SYBR Green DNA, 72 h; series mostly up to 28.7 µM
How it was run: as §1

CP237 = test: as above; details: P. falciparum in erythrocytes, SYBR Green DNA, 72 h; series mostly up to 28.7 µM
How it was run: as §1

CP262 = test: as above; details: P. falciparum in erythrocytes, SYBR Green DNA, 72 h; series mostly up to 28.7 µM
How it was run: as §1

CP266 = test: as above; details: P. falciparum in erythrocytes, SYBR Green DNA, 72 h; series mostly up to 28.7 µM
How it was run: as §1

CP325 = test: as above; details: P. falciparum in erythrocytes, SYBR Green DNA, 72 h; series mostly up to 28.7 µM
How it was run: as §1

DIV14 = test: as above; details: P. falciparum in erythrocytes, SYBR Green DNA, 72 h; series mostly up to 28.7 µM
How it was run: as §1

DIV17 = test: as above; details: P. falciparum in erythrocytes, SYBR Green DNA, 72 h; series mostly up to 28.7 µM
How it was run: as §1

Dd2 = test: as above; details: P. falciparum in erythrocytes, SYBR Green DNA, 72 h; series mostly up to 28.7 µM
How it was run: as §1

FAB9 = test: as above; details: P. falciparum in erythrocytes, SYBR Green DNA, 72 h; series mostly up to 28.7 µM
How it was run: as §1

GB4 = test: as above; details: P. falciparum in erythrocytes, SYBR Green DNA, 72 h; series mostly up to 28.7 µM
How it was run: as §1

HB3 = test: as above; details: P. falciparum in erythrocytes, SYBR Green DNA, 72 h; series mostly up to 28.7 µM
How it was run: as §1

P94_40 = test: as above; details: P. falciparum in erythrocytes, SYBR Green DNA, 72 h; series mostly up to 28.7 µM
How it was run: as §1

PC49 = test: as above; details: P. falciparum in erythrocytes, SYBR Green DNA, 72 h; series mostly up to 28.7 µM
How it was run: as §1

TAB165 = test: as above; details: P. falciparum in erythrocytes, SYBR Green DNA, 72 h; series mostly up to 28.7 µM
How it was run: as §1

Chain of ATP-dependent 6-phosphofructokinase (Trypanosoma brucei brucei) (O15648 whole entry, looked up): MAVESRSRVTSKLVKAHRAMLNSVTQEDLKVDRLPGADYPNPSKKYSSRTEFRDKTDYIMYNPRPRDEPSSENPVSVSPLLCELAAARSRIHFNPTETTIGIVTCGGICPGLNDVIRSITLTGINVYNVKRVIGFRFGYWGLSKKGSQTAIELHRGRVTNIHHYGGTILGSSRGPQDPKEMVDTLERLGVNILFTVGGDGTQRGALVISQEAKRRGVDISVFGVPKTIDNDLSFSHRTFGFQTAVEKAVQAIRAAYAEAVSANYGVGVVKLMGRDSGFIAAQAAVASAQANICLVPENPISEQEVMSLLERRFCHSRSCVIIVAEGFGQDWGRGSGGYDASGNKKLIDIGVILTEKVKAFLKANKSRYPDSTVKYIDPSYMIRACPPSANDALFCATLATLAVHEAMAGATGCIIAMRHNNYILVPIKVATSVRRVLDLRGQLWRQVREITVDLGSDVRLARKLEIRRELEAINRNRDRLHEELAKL
Chain of Pyruvate kinase (Leishmania mexicana) (Q27686 2-499 E452W): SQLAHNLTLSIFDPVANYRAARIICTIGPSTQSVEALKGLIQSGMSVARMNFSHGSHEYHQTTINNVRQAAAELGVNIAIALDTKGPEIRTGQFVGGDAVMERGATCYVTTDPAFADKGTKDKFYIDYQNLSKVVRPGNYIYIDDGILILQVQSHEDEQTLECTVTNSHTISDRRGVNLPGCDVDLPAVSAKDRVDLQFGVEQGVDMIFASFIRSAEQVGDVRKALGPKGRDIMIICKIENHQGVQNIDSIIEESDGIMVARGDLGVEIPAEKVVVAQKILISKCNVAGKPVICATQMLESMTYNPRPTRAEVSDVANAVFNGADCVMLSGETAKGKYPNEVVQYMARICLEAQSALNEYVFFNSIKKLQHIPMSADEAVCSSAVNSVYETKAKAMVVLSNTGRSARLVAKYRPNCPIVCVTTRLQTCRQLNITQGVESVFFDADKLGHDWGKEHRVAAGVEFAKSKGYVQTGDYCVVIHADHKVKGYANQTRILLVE

Row | SMILES | Potency [1] | outcome [2] | Potency (3D7) | Potency (7G8) | Potency (CP192) | Potency (CP201) | Potency (CP215) | Potency (CP237) | Potency (CP262) | Potency (CP266) | Potency (CP325) | Potency (DIV14) | Potency (DIV17) | Potency (Dd2) | Potency (FAB9) | Potency (GB4) | Potency (HB3) | Potency (P94_40) | Potency (PC49) | Potency (TAB165)
1 | N[C@]1(C(=O)O)CCc2cc(C(=O)O)ccc21 | 15.8 µM (active) | – | – | – | – | – | – | – | – | – | – | – | – | – | – | – | – | – | – | –
2 | CCOC(=O)C(CCc1ccccc1)NC1CCc2ccccc2N(CC(=O)O)C1=O (stereo not given) | – | inactive | inactive | 7.94 µM (active) | inactive | inactive | inactive | 10 µM (active) | inactive | inactive | inactive | 7.57 µM (active) | 10.7 µM (active) | 11.2 µM (active) | inactive | 15.1 µM (active) | inactive | inactive | inactive | 11.2 µM (active)
3 | C[C@@H](C(=O)O)c1ccc(-c2ccccc2)c(F)c1 | – | inactive | inactive | inactive | inactive | inactive | inactive | inactive | inactive | inactive | inactive | inactive | inactive | inactive | inactive | inactive | inactive | inactive | inactive | inactive
4 | Cc1cccc(/C=C\c2ccccc2)n1 | inactive | – | – | – | – | – | – | – | – | – | – | – | – | – | – | – | – | – | – | –
